PrPC TRFRET – inhibitors of human cell surface prion protein PrPC; P04156; TR-FRET read-out; inhibition, % at 13.8 µM; 370,000 compounds, 0.43% hits; AID 720596; in the data active means inhibition above about 24%; further: 0% = median of the test wells and 100% = reference compound wells
VHR inh abs – inhibitors of human VHR1 phosphatase (DUSP3); P51452; recombinant VHR phosphatase, pNPP absorbance; inhibition, % at 13.3 µM; 290,000 compounds, 0.52% hits; AID 1654; in the data active means inhibition above about 50%
Target sequence (P51452 whole entry, looked up): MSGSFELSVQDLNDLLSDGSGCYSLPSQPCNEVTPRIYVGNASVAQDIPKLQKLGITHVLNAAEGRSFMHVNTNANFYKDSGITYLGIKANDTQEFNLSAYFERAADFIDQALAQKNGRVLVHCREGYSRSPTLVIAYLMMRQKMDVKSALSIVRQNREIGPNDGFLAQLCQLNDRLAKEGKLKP
MazF activator – activators of E. coli MazEF toxin-antitoxin RNase. FAM/BHQ RNA-DNA oligo cleavage fluorescence, 5 h. 350,000 compounds, 0.32% hits. P0AE70. activation, % at 20 µM; in the data active means activation above about 50%
Target sequence (P0AE70 whole entry, looked up): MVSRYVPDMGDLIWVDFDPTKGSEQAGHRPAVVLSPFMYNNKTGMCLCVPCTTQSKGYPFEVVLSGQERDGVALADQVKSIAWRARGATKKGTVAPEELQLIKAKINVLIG
Yp Topo-I inh – inhibitors of Yersinia pestis topoisomerase I | Y. pestis Topo-I cleavage product accumulation, plate reader | activity, % at 10 µM | 360,000 compounds, 0.064% hits; in the data active means activity above about 50%, passing the limit was not always enough
CCHFV vOTU inh – CCHFV vOTU protease inhibition. inhibition, % at 11.5 µM. 370,000 compounds, 0.55% hits. AID 651958. Pep-AMC fluorescence; in the data active means inhibition above about 30%; further: 0% = vehicle wells with enzyme and 100% = no enzyme wells
BH1578 lux ind – quorum light induction in luxS cqsA deficient V. cholerae; V. cholerae BH1578 lux reporter, luminescence, 6 h; activation, % at 18.7 µM; 350,000 compounds, 0.16% hits; in the data active means activation mostly above about 9.7%, no sharp cut-off
* = called active by the depositor; i = inactive; nt = not tested or not shown; ! = not confirmed by another sample. The list is not random: actives were taken first. Their share in the collection is about 1.8%.

SMILES	PrPC TRFRET	VHR inh abs	MazF activator	Yp Topo-I inh	CCHFV vOTU inh	BH1578 lux ind
O=C(CSc1c2c(nc3cc(Cl)ccc13)CCCC2)NCCN1CCOCC1	13	-1	-7	-3	2	i
CC(CNC(=O)COC(=O)c1ccco1)c1ccccc1 (centres undefined)	4	nt	10	7	-12	0
CC1(C)CC(NS(=O)(=O)c2cccc3ccccc23)CC(C)(C)N1	1	56*	2	-13	-10	0
COc1ccc(C(NC(=O)c2cc(OC)ccc2OC)c2ccccc2)cc1 (centres undefined)	9	22	11	50*	-5	i
CSc1nc(Cc2ccccc2)nc2ccccc12	4	53*	-7	13	-5	0
CCCCC#Cc1ccccc1COC[B-](F)(F)F	29*	nt	nt	nt	19	nt
OCCC1CN(Cc2cccn2-c2ccccn2)CCN1C1CCCC1 (centres undefined)	-12	13	15	-9	-4	2
CN(CC(=O)Nc1ccc(Cl)cc1)CC(=O)Nc1cccc(Br)c1	3	-10	1	-7	5	0
CCc1ccc(S(=O)(=O)/N=C2\C=C(Nc3ccc(O)cc3)C(=O)c3ccccc32)cc1	nt	15	2	-25	nt	0
Cc1noc(C)c1C(=O)Nc1cccc2ncccc12	3	53*	-3	3	9	0
COc1ccc(C(=O)Nc2nc(C)c(C(C)=O)s2)cc1S(=O)(=O)N1CCOCC1	-5	nt	69*	13	21	0
CCOc1cc(C2NC(=O)NC(c3ccccc3)=C2C(C)=O)ccc1OCC(N)=O (centres undefined)	0	26	-5	-3	-4	1
COc1ccc(-n2c(SCC(=O)NN=Cc3c(O)ccc4ccccc34)nnc2-c2ccc(C(C)(C)C)cc2)cc1	-4	nt	nt	nt	9	nt
O=[N+]([O-])c1cc(Cl)cc(/C=N\Nc2ccccn2)c1O	-5	24	-6	-9	2	25*
O=C(CSc1nnc(-c2ccccc2Cl)o1)N1CCCC1	-6	56*	8	2	7	-1
CC12CC(NC(=O)N1c1cccc(C(=O)Nc3ncn[nH]3)c1)c1ccccc1O2 (centres undefined)	-3	-10	59*	2	-1	-2
COC(=O)[C@]12C[C@H](CC(=O)NCCC(C)C)C(=O)N(Cc3ccco3)C1=C[C@H](C(C)C)O[C@@H]2C1CC1	1	nt	nt	nt	6	nt
CC(C)c1ccc(NC2CCCN(C(=O)CCc3cnn(C)c3)C2)cc1 (centres undefined)	-3	30	4	-4	9	0
O=C(Cc1ccccc1F)Nc1nnc(-c2cccnc2)s1	-2	nt	nt	nt	-4	nt
CCOC(=O)C(C(=O)OCC)C(=O)c1cc(OC)c(OC)c(OC)c1	-3	52*	1	2	7	i
C/C(=C/c1[nH]c(N)[n+](CC2CC2)c1Cc1ccccc1)Cn1[nH]c(=O)n(-c2ccccc2)c1=O	-11	nt	nt	nt	7	nt
CN(CCO)C1CN(Cc2cn(Cc3ccccc3C(F)(F)F)nn2)S(=O)(=O)C1 (centres undefined)	-7	nt	nt	nt	2	nt
Cc1ccc2c(C)nc(Nc3nc(CSc4nnc(C)s4)cc(=O)[nH]3)nc2c1	-3	17	96*	13	5	0
CCN(CC)S(=O)(=O)c1ccc(N2CCOCC2)c(NC(=O)c2cc(-c3ccccn3)nc3ccccc23)c1	-3	6	-13	1	8	0
COc1cccc(C(=O)N[C@@H](Cc2cccnc2)C(=O)N2CCC[C@H]2C(=O)NCc2ccccc2)c1	-2	nt	nt	nt	-7	nt
SMILES	PrPC TRFRET	VHR inh abs	MazF activator	Yp Topo-I inh	CCHFV vOTU inh	BH1578 lux ind
CN(C)c1cc(N/N=C/c2ccccc2C(F)(F)F)nc(N(C)C)n1	5	42	3	18	-1	1
ONC(=Nc1ccccc1)C(=Nc1ccccc1)NO	11	57*	3	3	-6	2
CN1CCCN(S(=O)(=O)c2ccc3c(c2)n(C)c(=O)c(=O)n3C)CC1	5	nt	nt	nt	-1	nt
Cn1nc(C(F)(F)F)cc1-c1ccc(/C=C(\C#N)C(=O)c2ccccc2)s1	4	10	782*	-4	5	-1
CC1Cn2c(nc3sc4c(c3c2=O)CC(C)(C)OC4)N1CCO (centres undefined)	4	53*	4	-5	-31	1
Cc1c(C(=O)c2ccc(F)cc2F)c2ccccn2c1CCC#N	-18	28	-80	2	23	1
COc1ccc(S(=O)(=O)N2CCN(Cc3ccc(OC)c(OC)c3)CC2)cc1	0	51*	-21	-8	-8	2
CC(C)[C@H](NC(=O)Cc1ccccc1)C(=O)OCc1cc(=O)n2c(n1)sc1ccccc12	8	54*	-1	10	0	0
O=C(CNC(=O)C1COc2ccccc2O1)N/N=C\c1ccccc1Cl (centres undefined)	-1	56*	5	8	0	i
Clc1ccc(COC(Cn2ccnc2)c2ccc(Cl)cc2Cl)c(Cl)c1 (centres undefined)	1	9	-37	60*!	5	i
Cc1c(CCC(=O)NCCCCCC(=O)O)c(=O)oc2c(C)c3oc4c(c3cc12)CCCC4	-5	16	0	8	-1	0
c1ccc(N/N=C(\Cc2ncc[nH]2)c2ccccc2)cc1	-1	15	14	-20	13	0
Cc1cc(C)nc(N/N=C/C=C/c2ccccc2)n1	6	-5	6	-2	21	0
CC(C)(C)N1C(=O)Cc2c1nc(N)c1c(N)nc(N3CCCCC3CO)c(C#N)c21 (centres undefined)	nt	58*	-22	-4	nt	i
COc1ccc(Cc2nnc(NC(=O)C3CC(=O)N(c4ccccc4)C3)s2)cc1OC (centres undefined)	6	58*	-9	20	15	0
COc1ccc(C(=O)NNS(=O)(=O)c2ccc(OC)cc2)cc1	9	58*	4	10	-6	0
Cc1ccc(-c2nc3sc4c(c3c(=O)n2N)CC(C)(C)OC4)cc1	-2	2	6	-6	-9	17*
CC[C@H](CCC(=O)N(c1ccccc1)c1ccccc1)c1ccc(C)cc1	0	nt	nt	nt	6	nt
CN(C)CCCN(C(=O)c1ccc([N+](=O)[O-])o1)c1nc2cc3c(cc2s1)OCO3	-40	14	17	-17	51*	i
Cc1ccccc1NC(=O)C1c2cccc[n+]2CC(=O)N1c1c(C)cccc1C (centres undefined)	0	21	63*	-2	-1	-1
CCCn1c(O)c(N=Nc2ccc3ccccc3n2)c2ccccc21	8	6	146*	14	-6	0
CC(C)(C)OC(=O)NCc1ccc(CNC(=O)c2nc[nH]c2C(=O)NCc2ccc(CNC(=O)OC(C)(C)C)cc2)cc1	0	nt	1	13	10	0
CCCCCN1CCCCC(NC(=O)c2c(F)cccc2F)C1=O (centres undefined)	7	nt	nt	nt	-4	nt
CCN(CC)C(=O)CC[C@H]1CC[C@]2(CCCN(C3CCCCC3)C2)O1	-6	nt	nt	nt	1	nt
N#Cc1cc(C#N)c(SCC(=O)N2CC(=O)Nc3ccccc32)nc1N	-4	nt	6	2	5	-2
